Hit rate of the full screen: of about 2,100 compounds, about 590 (28%) were called active. Not shown: some 42% with an inconclusive outcome. The call rests on the fitted dose curve; in most records, active means well fitted inhibition curve with a large enough effect; inconclusive means small, poorly fitted or top-dose-only effect; inactive means flat fitted curve, though single readings scatter. The list shows a part of the results.

Results on 94 compounds are retold here after PubChem BioAssay AID651814 (National Center for Advancing Translational Sciences (NCATS), 2012).
Potency means the concentration at half of the fitted maximal effect.

Sequence of DNA dC->dU-editing enzyme APOBEC-3F (Homo sapiens) (Q8IUX4 whole entry, looked up): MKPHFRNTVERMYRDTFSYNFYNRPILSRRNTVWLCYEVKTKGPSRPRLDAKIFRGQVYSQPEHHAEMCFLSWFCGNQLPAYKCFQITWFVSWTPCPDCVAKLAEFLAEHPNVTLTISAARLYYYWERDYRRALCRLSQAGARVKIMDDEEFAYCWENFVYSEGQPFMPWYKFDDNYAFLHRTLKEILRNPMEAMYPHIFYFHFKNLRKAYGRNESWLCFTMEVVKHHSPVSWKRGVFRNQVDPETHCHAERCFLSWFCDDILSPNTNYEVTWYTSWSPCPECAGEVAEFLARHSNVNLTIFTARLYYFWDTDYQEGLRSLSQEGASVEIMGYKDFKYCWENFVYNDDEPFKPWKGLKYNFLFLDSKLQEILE

This assay addresses DNA dC->dU-editing enzyme APOBEC-3F (Homo sapiens) (UniProt Q8IUX4). The experiment in a line: qHTS for inhibitors of Vif-A3F interactions: Cherry picks. Further: nearly all actives have a fitted effect of over 70% in size.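 On max response: % of control where 0% means no effect; active compounds raise eYFP fluorescence by blocking Vif-driven A3F loss.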 The following applies: HeLa A3F-eYFP + Vif (tagged APOBEC3F with the HIV-1 protein that degrades it), eYFP fluorescence, 24 h. A digest of the protocol:
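Read-out: yellow fluorescence (ex 488 nm, em 500-530 nm) by laser-scanning cytometer after 24 h compound exposure, several concentrations, at 37 deg C. Cells: HeLa line stably co-expressing Vif and C-terminally eYFP-tagged A3F; MG132 served as positive control.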
As to `S=C(NC1CCCCC1)N(CCc1ccccc1)CCc1ccccc1`, the max response is -2.16% (inactive).

Turning to `CCOCCCNC(=O)/C(C#N)=C/c1ccc([N+](=O)[O-])o1`, the Potency was 16.4 µM (active).

In the case of `CCN(CC)c1ccc(NC(=O)CSc2nc(C3CC3)nc3ccccc23)cc1C`, the max response was -22.1% (inactive).

As for `Cc1ccc(C)c(NC(=O)Cn2cc(S(=O)(=O)Cc3cccc(Cl)c3)c3ccccc32)c1`, the Potency is 8.2 µM (active).

For the compound `N#Cc1c(C(F)(F)F)cc(-c2cccs2)nc1SCC(=O)Nc1cccc(Cl)c1`, the max response was -7.91% (inactive).

Consider `O=C(Nc1nc2ccccc2s1)c1ccc([N+](=O)[O-])o1`, for which the max response is -26.2% (inactive).

As to `CCCN1C(=O)/C(=C\C=C2\N(CC)c3ccccc3C2(C)C)SC1=S`, the Potency is 2.06 µM (active).

For the compound `COc1ccc(NC(=O)CN2C(=O)C3(SCC(=O)N3c3ccccc3)c3ccccc32)cc1Cl` (centres undefined), the max response was -11.4% (inactive).

As to `Cc1ccc(C(=O)Nc2sc(Cc3ccc4c(c3)OCO4)c(C)c2C(N)=O)cc1`, the Potency was 6.51 µM (active).

As for `Cc1c(C)n(Cc2ccccc2)c2ccc(C(=O)NCc3ccco3)cc12`, the max response is -24.7% (inactive).

Turning to `O=C1/C(=C/c2c[nH]c3ccccc23)CCC/C1=C\c1c[nH]c2ccccc12`, the Potency is 16.4 µM (active).

For the compound `CN(C)c1ccc2nc3c(=O)[nH]c(=O)nc-3n(CC(O)C(O)C(O)CO)c2c1` (centres undefined), the max response is -2.88% (inactive).

With `CC(NC1=CC(=O)c2cccnc2C1=O)C(O)c1ccccc1` (centres undefined), the max response was -27.2% (inactive).

Regarding `CC1CCN(C(=O)C(C)Sc2nc(-c3ccccc3)cc(C(F)(F)F)n2)CC1` (centres undefined), the max response is 1.1% (inactive).

`CCn1c(CNC(=O)c2cc(OC)c(OC)c(OC)c2)cc2cc(C)ccc21`: the max response is 2.52% (inactive).

Consider `COc1ccc(C(=O)Nc2ccc3c(c2)N(C)C(=O)c2ccccc2S3)cc1OC`, for which the max response is -28.4% (inactive).

For the compound `CCOc1ccc(Br)cc1C(=O)Nc1ccc(C(=O)NCC(C)C)cc1`, the max response is -8.08% (inactive).

For the compound `CCOc1cc(/C=C2\CCC/C(=C\c3cc(Cl)c(O)c(OCC)c3)C2=O)cc(Cl)c1O`, the Potency was 7.04 µM (active).

Consider `Oc1cccc(Nc2nc(O)c(/C=C3\C=Nc4ccccc43)s2)c1`, for which the Potency is 14.6 µM (active).

Consider `COc1ccccc1N1C(=O)c2cccc3c(C(=O)O)ccc(c23)C1=O`, for which the max response was 1.5% (inactive).

With `COc1ccc(OC)c(NC(=O)Cn2c(=O)n(-c3ccc(Cl)cc3)c(=O)c3c(C)c(C)sc32)c1`, the Potency was 20.6 µM (active).

As to `O=c1[nH]c2ccccc2nc1/C=C/c1ccc(F)cc1`, the Potency was 14 µM (active).

Turning to `CSCC[C@H](NC(=O)[C@H](Cc1ccccc1)n1c(=O)[nH]c2ccccc2c1=O)C(=O)N1CCC[C@@H]1C(=O)O`, the max response was 1.14% (inactive).

Take `O=C(O)CSc1cc(NS(=O)(=O)c2cccc([N+](=O)[O-])c2)c2ccccc2c1O`: the max response was -12.8% (inactive).

Take `CC(=O)Nc1cccc(-c2ccnc3c2CC(C)(C(=O)Nc2cccc(C(C)=O)c2)O3)c1` (centres undefined): the max response is -22.1% (inactive).

With `CCOc1ccc(N/C=C/C(=O)c2cc(OC)c(OC)c(OC)c2)cc1`, the max response was -29.8% (inactive).

In the case of `CC(C)(C)c1ccc(Oc2ccc(NC(=O)c3ccccc3C(=O)O)cn2)cc1`, the max response was 1.93% (inactive).

Consider `N#CC1=C(N)Oc2ccc3ccc(O)cc3c2C1c1ccsc1` (centres undefined), for which the max response was -15.9% (inactive).

For the compound `CCOC(=O)c1c(-c2ccc(OC)cc2)csc1/N=C/C1=C(O)CCCC1=O`, the max response was -6.09% (inactive).

As to `Cc1ccc(N=C2NC(=O)CC(C(=O)Nc3ccc4c(c3)OCO4)S2)cc1` (centres undefined), the max response was -22.7% (inactive).

`CCCCOc1ccc2c(c1)/C(=C(\C(Cl)=C(Cl)Cl)[N+](=O)[O-])N2`: the max response was -18.3% (inactive).

Take `CCN(CC)c1cc(C)c(/C=C/c2ccnc3ccccc23)cc1C`: the Potency was 13 µM (active).

`Cc1ccc2nc3c(cc(S(=O)(=O)c4ccccc4)c(=N)n3Cc3ccco3)c(=O)n2c1`: the max response is -15.4% (inactive).

As for `COc1ccc(-c2ccc3c(c2)S(=O)(=O)c2cccc(C(=O)NCCOc4ccccc4)c2C3=O)cc1OC`, the Potency is 15.8 µM (active).

As to `N#Cc1c(C(F)(F)F)cc(-c2ccco2)nc1SCc1ccccn1`, the Potency is 10.3 µM (active).

In the case of `Fc1ccc2nc3[nH]c4ccccc4c3nc2c1`, the Potency is 0.994 µM (active).

On to `CCOc1ccc(-c2cc(C(=O)N/N=C(\C)c3cccnc3)c3ccccc3n2)cc1`, for which the max response was -8.69% (inactive).

As for `CCCCn1c(N)c(N(CCC(C)C)C(=O)c2ccc([N+](=O)[O-])o2)c(=O)[nH]c1=O`, the max response was 0.229% (inactive).

With `CCOC(=O)c1sc2cc([N+](=O)[O-])cc(SCC(C)C)c2c1N`, the Potency was 2.06 µM (active).

In the case of `COc1ccc(C(=O)Nc2cccc(/C=C/c3nc4ccccc4c(=O)[nH]3)c2)cc1`, the Potency was 12.5 µM (active).

In the case of `CS(=O)(=O)Nc1ccc(C2=NN(S(=O)(=O)c3ccccc3)C(c3cccs3)C2)cc1` (centres undefined), the max response was -22.9% (inactive).

Regarding `Cn1c(N)c(-c2ccccc2)c2ccc([N+](=O)[O-])cc2c1=O`, the Potency is 4.98 µM (active).

As for `C[N+](C)(C)CCC(=O)N1C/C(=C/c2ccccc2)C(=O)/C(=C\c2ccccc2)C1`, the max response was -12.6% (inactive).

Take `COc1ccccc1OCC(=O)N/N=C/C=C/c1ccc([N+](=O)[O-])o1`: the Potency is 10.3 µM (active).

Take `Cc1c(N=C2N=C(NC(=O)c3cccs3)c3ccccc32)c(=O)n(-c2ccccc2)n1C`: the Potency is 15.8 µM (active).

Turning to `COc1ccc(/C=C/C=C2\NC(=S)NC2=O)cc1`, the max response was -26% (inactive).

`CCC(=O)Nc1ccccc1-c1nc2ccccc2n(C(C)C(=O)Nc2ccc(OC)cc2)c1=O` (centres undefined): the Potency is 11.6 µM (active).

Regarding `CCOC(=O)c1ccc(N=Nc2c(C)c(C#N)c(O)[nH]c2=O)cc1`, the max response is -0.299% (inactive).

Turning to `O=C1S/C(=C\c2ccc(N3CCOCC3)o2)C(=O)N1c1ccccc1`, the Potency is 3.53 µM (active).

Regarding `O=C(N=c1ccn(-c2nc3ccccc3nc2NS(=O)(=O)c2ccc(Cl)cc2)cc1)c1cccs1`, the Potency was 13 µM (active).

For the compound `CCCN1C(=O)/C(=C/C=C2\N(CC)c3ccccc3C2(C)C)SC1=S`, the Potency is 1.77 µM (active).

With `Cc1nc(NC(=O)/C=C/c2ccco2)sc1C`, the max response is -21.9% (inactive).

As to `CSc1nc(N)c(C#N)c(-c2ccccc2Cl)c1C#N`, the max response is -19.1% (inactive).

Consider `Cc1cccc(NC(=O)/C=C/c2ccc([N+](=O)[O-])s2)c1`, for which the Potency was 3.26 µM (active).

In the case of `Cc1ccc(S(=O)(=O)CCSc2nc(C)cc(C(F)(F)F)c2C#N)cc1`, the Potency is 15.8 µM (active).

`N#Cc1cccc(NC(=O)CSc2ccc3c4c(cccc24)C(=O)c2ccccc2-3)c1`: the Potency was 2.31 µM (active).

Turning to `COCCCNC(=S)N/N=C/c1ccc(OC)cc1`, the max response is -0.494% (inactive).

`C=C1C(=O)O[C@@H]2[C@H]1[C@@H](OC(=O)/C(C)=C/C)C/C(C)=C\C(=O)/C=C(\C)[C@@H]2O`: the max response is -29.6% (inactive).

For `Nc1c(C(=O)N/N=C/c2cccnc2)oc2nc(-c3ccccc3)cc(-c3ccco3)c12`, the Potency was 13 µM (active).

Consider `Cc1ccc(O)c(Nc2c3ccccc3nc3ccccc23)c1`, for which the max response is -0.294% (inactive).

Turning to `O=C1Nc2ccc(Br)cc2C12NNc1ccccc1O2` (centres undefined), the Potency was 14 µM (active).

On to `COc1ccc2nc3ccccc3nc2c1NC(=O)c1ccc(Cl)cc1`, for which the Potency is 16.4 µM (active).

As for `CC1(C)CCN2CCC(C)(C)c3c(O)ccc1c32`, the Potency was 14 µM (active).

As to `Oc1sc(C=Nc2ccccc2)c2ccccc12`, the Potency was 20.6 µM (active).

On to `O=C(NC(=S)Nc1ccc(-c2ccccc2)cc1)c1ccccc1`, for which the max response is 1.35% (inactive).

Regarding `O=C(NC(=S)N1CCc2ccccc21)c1ccco1`, the max response is -0.232% (inactive).

Take `Cc1ccc(/C(C#N)=C\c2ccc(N3CCOCC3)o2)cc1`: the Potency was 12.5 µM (active).

On to `Cc1ccc(-c2nc3ncccc3o2)cc1NC(=O)c1ccc([N+](=O)[O-])o1`, for which the max response is -17.2% (inactive).

With `CCN1C(=O)/C(=C/C=C2\N(CC)c3cc(S(=O)(=O)N(C)C)ccc3N2c2ccccc2)SC1=S`, the max response was -29.7% (inactive).

For the compound `COC(=O)c1cc(NC(=O)c2ccccc2)c(=O)oc1/C=C/Nc1ccc(Oc2ccccc2)cc1`, the max response was -22% (inactive).

Consider `CC(CC(=O)Nc1ccc2c(c1)c(=O)n(C)n2-c1ccccc1)c1ccccc1` (centres undefined), for which the Potency was 4.98 µM (active).

In the case of `Nc1c(C(=O)O)sc2nc(-c3ccc(F)cc3)cc(-c3ccccc3)c12`, the max response is -11.4% (inactive).

As to `COc1ccc(NC(=O)C2Cc3c(-c4ccc(NC(C)=O)cc4)ccnc3O2)cn1` (centres undefined), the max response is -27.7% (inactive).

For `O=S(=O)([N-]c1nc2ccccc2nc1-[n+]1ccc(-c2ccncc2)cc1)c1ccccc1`, the max response is -0.136% (inactive).

Take `COc1cc(N2CCCC2)c(OC)cc1/C=C(/C#N)c1ccc(Br)cc1`: the Potency is 7.31 µM (active).

On to `O=C(N/N=C/c1ccc2c(c1)OCO2)c1ccc2c(c1)OCCO2`, for which the max response is -24.9% (inactive).

As to `COc1cc(/C=C2\SC(=Nc3cccnc3)NC2=O)cc(OC)c1OC`, the max response is -8.17% (inactive).

`CCOC(=O)c1ccc(NC(=O)CSc2nc(-c3cccs3)cc(C(F)(F)F)c2C#N)cc1`: the Potency was 16.4 µM (active).

Consider `NNC(=S)Nc1c(F)cc(F)cc1Br`, for which the max response was 1.43% (inactive).

Consider `CC1C/C(=N\NC(N)=S)c2cc(Cl)ccc2S1` (centres undefined), for which the max response is -5.07% (inactive).

Take `Cc1ccc(S(=O)(=O)Nc2cc(Cl)c(O)c3ncccc23)cc1`: the max response was -26.9% (inactive).

For the compound `CC[n+]1ccc(/C=C/c2c[nH]c3ccccc23)cc1`, the Potency was 9.2 µM (active).

`CCOc1cc(/C=C(/C#N)C(=O)Nc2ccc(O)cc2)cc(Br)c1O`: the Potency is 15.8 µM (active).

With `COc1cc(/C=C(\C#N)c2nc3ccccc3[nH]2)ccc1O`, the max response is 6% (inactive).

For `COc1cccc(/C(O)=C/c2nc3ccc(C(=O)NCCc4ccc(Cl)cc4)cc3[nH]c2=O)c1`, the Potency was 8.2 µM (active).

As for `C[n+]1cc(C(=O)N2CCCCC2)ccc1/C=C/c1c[nH]c2ccccc12`, the Potency is 14 µM (active).

For `O=C(Nc1nc(-c2ccccn2)cs1)C1CCCC1`, the max response is -4.77% (inactive).

Regarding `S=c1[nH]cnc2sc(-c3ccccc3)cc12`, the max response is -2.16% (inactive).

With `CCOc1ccccc1Nc1nnc(-c2cc3cc(OC)ccc3oc2=O)s1`, the Potency is 7.31 µM (active).

Turning to `Cc1ccc(SC2=C(Sc3ccc(C)cc3)C(=O)c3ccccc3C2=O)cc1`, the Potency is 20.6 µM (active).

Consider `COc1ccc(C2=CC(c3ccc(N(C)C)cc3)n3nnnc3N2)cc1` (centres undefined), for which the max response is -6.88% (inactive).

Turning to `CSc1ccc(/C=N/NC(=O)c2ccccc2Cl)cc1`, the max response was -22.8% (inactive).

On to `COC(=O)c1sccc1S(=O)(=O)N(CC(=O)Nc1cc(F)ccc1F)c1ccc(C)c(C)c1`, for which the max response is 4.72% (inactive).

For the compound `Cc1cc(/C=C2\SC(=S)N(Cc3ccco3)C2=O)c(C)n1-c1cccnc1`, the Potency is 20.6 µM (active).
